Drawing on the supplement of paper PMC6555819, this text covers PBM binding z-score for seven sequences.

What all share (experiment): PBM binding z-score (relative to random genomic background probes); higher = stronger binding; sequences stand for … in GC…GCGATTGACAGCGTAGAATGAAGG
Assay [1] deals with RARb homodimer (NR concentration 270 nM). The essentials:
(§1)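 Binding z-scores were set against random background probes. The data came from custom Agilent 4×180K protein-binding microarrays carrying double-stranded probes with 34-nt variable regions, incubated 1 h with ligand-free nuclear receptor dimers. Partner-specific antibodies detected binding, and scanned fluorescence was regression-normalized.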

Assay [2] relates to RARg:RXRa (NR concentration 270 nM, RXRa partner concentration 90 nM). Put shortly:
as §1

For assay [3], the system named is RARg homodimer (NR concentration 270 nM). Put shortly:
as §1

The test system of assay [4] is RXRa DBDmut IVT, anti-RXR (DBD mutation: RXRa K156A/R161A, NR concentration 90 nM). The essentials:
as §1

The test system of assay [5] is RXRa homodimer (NR concentration 180 nM). Put shortly: as §1
Assay [6] deals with THRa:RXRa (NR concentration 90 nM, RXRa partner concentration 90 nM). Put shortly: as §1
For assay [7], the system named is THRa homodimer (NR concentration 90 nM). The essentials: as §1
Assay [8] deals with VDR homodimer (NR concentration 270 nM). Put shortly: as §1

In the case of ATATGTAGGTTTAGGGTCATTCAGGTTGGTTCGC, the PBM binding z-score in assay [1] was 3.05; in assay [2], 3.53; in assay [3], 2.43; in assay [4], 2.74; in assay [5] it was 4.4; in assay [6] it was 4.23. In addition, the PBM binding z-score in assay [7] is 4.2; in assay [8], 4.83.
Consider AACACAGGGTCACTAGGCCAGAGTAGGTACGAAT, for which the PBM binding z-score in assay [1] worked out at 3.3; in assay [2], 5.06; in assay [3], 4.83; in assay [4] it was 2.79; in assay [5] it was 5.24; in assay [6], 3.3. Further, the PBM binding z-score in assay [7] amounted to 1.02; in assay [8], 2.44.
Regarding TCTTGTATATCAAAGGTTAAGAAAGCCGAAGCCT, the PBM binding z-score in assay [1] came to 1.82; in assay [2], 1.98; in assay [3], 1.32; in assay [4], 0.935; in assay [5], 2.92; in assay [6], 1.58. Also, the PBM binding z-score in assay [7] was found to be 0.181; in assay [8] it was 0.26.
As for CCGTCTGGGGCATAAGGTTACCATAAGCCAGCCC, the PBM binding z-score is 1.92 in assay [1]; 1.86 in assay [2]; 1.18 in assay [3]; -0.715 in assay [4]; 1.23 in assay [5]; 2.17 in assay [6]. Further, the PBM binding z-score came out at 1.31 in assay [7] and 0.173 in assay [8].
On to TTACCAAGGTGTAAGGTCGTTGATGCACGCCTTG, for which the PBM binding z-score turned out to be 0.961 in assay [1]; 0.528 in assay [2]; 0.368 in assay [3]; 0.411 in assay [4]; 1.35 in assay [5]; 2.49 in assay [6]. Moreover, the PBM binding z-score in assay [7] was 1.59; in assay [8], 1.62.
For ATTCAAAGTTCAGGACGAGGTAACGTAAAGCACG, the PBM binding z-score in assay [1] is 3.31; in assay [2] it was 4.56; in assay [3], 4.73; in assay [4], 2.99; in assay [5], 3.08; in assay [6] it was 3.82. Moreover, the PBM binding z-score in assay [7] turned out to be 2.01; in assay [8] it was 2.3.
ATTGAAAGGTCGAGGTGAGTATAGAGAAAGGGAA: the PBM binding z-score amounted to 3.09 in assay [1]; 4.26 in assay [2]; 4.24 in assay [3]; 1.13 in assay [4]; 4.51 in assay [5]; 3.18 in assay [6]. Also, the PBM binding z-score in assay [7] was 1.04; in assay [8], 1.18.
